# Test results published in PubChem BioAssay.
# Active and inactive are the calls of the source.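 Rule for the calls: active = compounds giving at least 50% inhibition in the cell-based MKP-3 phosphatase rescue imaging test; inactive = the rest.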
# Tested on: not listed separately
# Assay: Primary imaging screen for DUSP6 inhibitors that restore phospho-Erk in transfected HeLa cells, chemical complementation (AID 609);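 for inhibition: phospho-Erk level distribution per well compared with pooled transfected vehicle control wells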
# Details: HeLa MKP-3 transfected, phospho-Erk imaging KS statistic; measured here: nuclear pErk red intensity z-score; at 10 µM; stronger effect = higher value; cells stimulated with TPA for 15 min
row,Structure (SMILES),z-score
1,CCOC(=O)Cn1c(SC)nc2sc3c(c2c1=O)CC(C)(C)OC3,-0.342
2,Cc1cc(C)nc(CC(N)=O)n1,0.457
3,Cc1nnc2n(-c3ccccc3)c(=O)c3c4c(sc3n12)CC(C)CC4 (stereo not drawn),-0.493
4,COc1cc(C(=O)OCCN2CCCCC2)ccc1O,0.828
5,N#Cc1c(NC(=O)CCC(=O)O)sc2c1CCCC2,-1.22
6,CCCCc1ccc(NC(=O)CSC2=C(C#N)C(c3ccco3)C3=C(CCCC3=O)N2)cc1 (stereo not drawn),-0.943
7,COC(=O)c1ccc(CSc2ncnc3c2sc2nc(N4CCOCC4)c4c(c23)CCCC4)o1,-0.0919
8,Cc1ccnc(N2CCN(c3cc(C)c(C#N)c4nc5ccccc5n34)CC2)c1,-0.157
9,Cc1nc(Nc2ncc3c(n2)CC(C)(C)CC3=O)nc2ccccc12,3.21
10,COCc1[nH]nc2c1C(c1ccccc1OC)C(C#N)=C(N)O2 (stereo not drawn),-0.624
11,CC(=O)N1CCN(c2nc(CC(C)C)c3c(c2C#N)CCC3)CC1,-0.203
12,CCOCCN(C(=O)COC)c1cccc(OC)c1,0.0482
13,N/C(=N\c1nc2ccccc2o1)NC(=O)c1ccccc1NC(=O)c1ccccc1,-0.375
14,Cc1ccc(C(C)C)c(OCCNc2nc3c(c(=O)n(C)c(=O)n3C)n2C)c1,2.45
15,Cc1nc(SCC(N)=O)[nH]c(=O)c1Cc1ccc(OC(C)C)cc1,0.0528
16,CCOc1ccc(Cc2nc(N)nc(N)n2)cc1,-0.613
17,Cc1nc(NCc2ccccc2)c(C(N)=O)c2c1COC(C)(C)C2,-0.208
18,Cc1nc2n[nH]c(N)c2c2c1COC(C)(C)C2,-0.0762
19,C=CCNC(=O)C(C#N)c1nc2ccccc2nc1N1CCCCCC1 (stereo not drawn),1.59
20,CC(C)C(C(=O)Nc1ncn[nH]1)N1C(=O)c2ccccc2C1=O (stereo not drawn),1.7

row,Structure (SMILES),z-score
1,CCCCOc1cccc(-c2nnc(N)s2)c1,-0.82
2,COc1ccc(OC(=O)c2cc3ccccc3o2)cc1,-0.531
3,CCNc1nc(NC(C)C)nc(N(C#N)C(C)C(=O)N(C)C)n1 (stereo not drawn),0.749
4,CCOC(=O)CSc1nc(-c2ccncc2)ccc1C#N,0.758
5,CCOc1cccc(-c2nnc3sc(C4CCCCC4)nn23)c1,-1.63
6,CCCCn1c(O)c(C=NCCCN(C)C)c(=O)[nH]c1=O,-0.649
7,COc1cccc(C2C(C#N)=C(N)Oc3cc(C)[nH]c(=O)c32)c1OC (stereo not drawn),-0.838
8,Cc1cc(=O)oc(C)c1C(=O)Nc1cccc2nonc12,-0.173
9,COc1cc(OC)cc(C(=O)N2CCC(N3CCN(c4ccccc4)CC3)CC2)c1,-0.404
10,Cc1ccc2[nH]c3c(c2c1)CN(C(=O)CN1CCN(c2ccccn2)CC1)CC3,-0.448
11,COC(=O)c1sccc1NC(=O)c1c(C)cc(=O)oc1C,-0.793
12,CCN(CC)c1ccc2cc(-c3nnc(-c4ccncc4)o3)c(=O)oc2c1,0.914
13,CC(C)(C)NC(=O)CSc1nsc(SCC(=O)NC(C)(C)C)c1C#N,0.955
14,COC(=O)CN(c1nc(C)c(Br)c(OC)n1)S(=O)(=O)c1ccc(C)cc1,0.387
15,COc1cc(C2C3C(=O)N(c4ccccc4)C(=O)C3ON2c2ccccc2)ccc1O (stereo not drawn),-0.00927
16,Cc1ccc(C2C(C(=O)c3cc4ccccc4o3)=C(O)C(=O)N2CCCN(C)C)cc1 (stereo not drawn),0.773
17,CC(C)C1Cc2c(C#N)c(N)n(C)c(=S)c2CO1 (stereo not drawn),0.802
18,CCC12CN3CC(CC)(CN(C1)C3c1c(O)ccc3ccccc13)C2=O (stereo not drawn),0.594
19,CCOc1ccc(CCNC(=O)C(O)c2ccccc2)cc1 (stereo not drawn),-0.425

# Molecular target: Dual specificity protein phosphatase 6 (Homo sapiens) (UniProt Q16828)
# Assay: as above
# Details: HeLa MKP-3 transfected, phospho-Erk imaging KS statistic; at 10 µM; stronger effect = higher value; cells stimulated with TPA for 15 min
# Chain of Dual specificity protein phosphatase 6 (Homo sapiens) (Q16828 whole entry, looked up): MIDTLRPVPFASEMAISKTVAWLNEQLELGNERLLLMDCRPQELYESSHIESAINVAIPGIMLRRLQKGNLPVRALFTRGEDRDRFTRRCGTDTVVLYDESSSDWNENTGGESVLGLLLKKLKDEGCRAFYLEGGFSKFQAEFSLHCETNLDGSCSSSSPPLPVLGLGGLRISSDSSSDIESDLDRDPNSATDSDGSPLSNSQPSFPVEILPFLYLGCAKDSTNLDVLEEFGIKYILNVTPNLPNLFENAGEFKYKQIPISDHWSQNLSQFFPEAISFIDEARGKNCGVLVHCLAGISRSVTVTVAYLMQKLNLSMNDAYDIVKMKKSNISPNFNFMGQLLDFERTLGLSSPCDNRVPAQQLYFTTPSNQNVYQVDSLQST
row,Structure (SMILES),inhibition
1,CCOC(=O)Cn1c(SC)nc2sc3c(c2c1=O)CC(C)(C)OC3,-0.159% (inactive)
2,Cc1cc(C)nc(CC(N)=O)n1,6.04% (inactive)
3,Cc1nnc2n(-c3ccccc3)c(=O)c3c4c(sc3n12)CC(C)CC4 (stereo not drawn),16.1% (inactive)
4,COc1cc(C(=O)OCCN2CCCCC2)ccc1O,-3.98% (inactive)
5,N#Cc1c(NC(=O)CCC(=O)O)sc2c1CCCC2,-7.28% (inactive)
6,CCCCc1ccc(NC(=O)CSC2=C(C#N)C(c3ccco3)C3=C(CCCC3=O)N2)cc1 (stereo not drawn),7.42% (inactive)
7,COC(=O)c1ccc(CSc2ncnc3c2sc2nc(N4CCOCC4)c4c(c23)CCCC4)o1,1.48% (inactive)
8,Cc1ccnc(N2CCN(c3cc(C)c(C#N)c4nc5ccccc5n34)CC2)c1,13.9% (inactive)
9,Cc1nc(Nc2ncc3c(n2)CC(C)(C)CC3=O)nc2ccccc12,-3.5% (inactive)
10,COCc1[nH]nc2c1C(c1ccccc1OC)C(C#N)=C(N)O2 (stereo not drawn),-7.28% (inactive)
11,CC(=O)N1CCN(c2nc(CC(C)C)c3c(c2C#N)CCC3)CC1,5.26% (inactive)
12,CCOCCN(C(=O)COC)c1cccc(OC)c1,-5.62% (inactive)
13,N/C(=N\c1nc2ccccc2o1)NC(=O)c1ccccc1NC(=O)c1ccccc1,2.46% (inactive)
14,Cc1ccc(C(C)C)c(OCCNc2nc3c(c(=O)n(C)c(=O)n3C)n2C)c1,-4.27% (inactive)
15,Cc1nc(SCC(N)=O)[nH]c(=O)c1Cc1ccc(OC(C)C)cc1,3.5% (inactive)
16,CCOc1ccc(Cc2nc(N)nc(N)n2)cc1,-8.76% (inactive)
17,Cc1nc(NCc2ccccc2)c(C(N)=O)c2c1COC(C)(C)C2,9.39% (inactive)
18,Cc1nc2n[nH]c(N)c2c2c1COC(C)(C)C2,5.57% (inactive)
19,C=CCNC(=O)C(C#N)c1nc2ccccc2nc1N1CCCCCC1 (stereo not drawn),15% (inactive)
20,CC(C)C(C(=O)Nc1ncn[nH]1)N1C(=O)c2ccccc2C1=O (stereo not drawn),-4.27% (inactive)

row,Structure (SMILES),inhibition
1,CCCCOc1cccc(-c2nnc(N)s2)c1,-13.3% (inactive)
2,COc1ccc(OC(=O)c2cc3ccccc3o2)cc1,-9.66% (inactive)
3,CCNc1nc(NC(C)C)nc(N(C#N)C(C)C(=O)N(C)C)n1 (stereo not drawn),-12.3% (inactive)
4,CCOC(=O)CSc1nc(-c2ccncc2)ccc1C#N,-3.95% (inactive)
5,CCOc1cccc(-c2nnc3sc(C4CCCCC4)nn23)c1,15.5% (inactive)
6,CCCCn1c(O)c(C=NCCCN(C)C)c(=O)[nH]c1=O,4.25% (inactive)
7,COc1cccc(C2C(C#N)=C(N)Oc3cc(C)[nH]c(=O)c32)c1OC (stereo not drawn),-2.47% (inactive)
8,Cc1cc(=O)oc(C)c1C(=O)Nc1cccc2nonc12,-4.7% (inactive)
9,COc1cc(OC)cc(C(=O)N2CCC(N3CCN(c4ccccc4)CC3)CC2)c1,12.7% (inactive)
10,Cc1ccc2[nH]c3c(c2c1)CN(C(=O)CN1CCN(c2ccccn2)CC1)CC3,4.72% (inactive)
11,COC(=O)c1sccc1NC(=O)c1c(C)cc(=O)oc1C,-8.76% (inactive)
12,CCN(CC)c1ccc2cc(-c3nnc(-c4ccncc4)o3)c(=O)oc2c1,72.4% (inactive)
13,CC(C)(C)NC(=O)CSc1nsc(SCC(=O)NC(C)(C)C)c1C#N,-4.27% (inactive)
14,COC(=O)CN(c1nc(C)c(Br)c(OC)n1)S(=O)(=O)c1ccc(C)cc1,9.82% (inactive)
15,COc1cc(C2C3C(=O)N(c4ccccc4)C(=O)C3ON2c2ccccc2)ccc1O (stereo not drawn),5.42% (inactive)
16,Cc1ccc(C2C(C(=O)c3cc4ccccc4o3)=C(O)C(=O)N2CCCN(C)C)cc1 (stereo not drawn),-2.91% (inactive)
17,CC(C)C1Cc2c(C#N)c(N)n(C)c(=S)c2CO1 (stereo not drawn),-8.76% (inactive)
18,CCC12CN3CC(CC)(CN(C1)C3c1c(O)ccc3ccccc13)C2=O (stereo not drawn),9.82% (inactive)
19,CCOc1ccc(CCNC(=O)C(O)c2ccccc2)cc1 (stereo not drawn),5.57% (inactive)
